In all, about 31,000 sequences went through this assay and about 1,400 (4.5%) were called active. Many of the other results were omitted from the sample, so actives are more common in it than they were. Values without a mark were called inactive.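 The calls were made as follows: active = median seed-adjusted z-score above 1 or below -1; inactive = the rest.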
Experiment: Novel Modifiers of Survival Motor Neuron (SMN) Protein: Gene Identification via Genome-wide siRNA Screen
Details: HEK293T SMN2-luciferase reporter, siRNA knockdown, 72 h; actives lie on both sides
Source text: Spinal muscular atrophy (SMA) is the most common neuromuscular autosomal recessive disorder and one of the leading genetic causes of infant death. SMA results from mutations inducing loss of function or deletion in the survival of motor neuron-1 gene (SMN1), leading to deficiency of the survival motor neuron (SMN) protein. Although a second nearly identical gene, SMN2, is retained in humans, its expression primarily produces an aberrantly spliced isoform that is largely unstable and quickly degraded. We performed a genome-wide RNAi screen using a cell-based reporter assay to identify genes and pathways that modulate SMN protein stability. The screen identified over 200 genes that led to the greatest increase or decrease in luciferase expression.
Using HEK293T cells stably expressing a luciferase reporter that combines the promoter and splicing based cassettes in tandem with the major portion of the native SMN2 cDNA with luciferase, we performed a genome-wide RNAi screen to identify modulators of SMN protein levels. Luciferase is expressed when full-length SMN protein is generated with luminescence signal proportional to SMN protein levels. Our luciferase-based reporter assay was used to screen Ambion Silencer Select Human Druggable Genome siRNA library (10418 genes, 3 unique siRNAs per gene) using lipid-based reverse transfection.
Briefly, 1 pmol of each siRNA was spotted to a well of a 384-well plate (Corning, Corning, NY) and 20 microL of serum-free DMEM containing […] of Lipofectamine RNAiMax (Life Technologies, Carlsbad, CA) was then added to each well. Transfected cells were maintained at 37 degrees C in 5% CO2 for 72 hours, 20 microL of ONE-Glo Reagent (Promega) was added to wells for luciferase quantification. Raw luminescence reads were normalized to Ambion(R) Silencer(R) Negative Control #2 siRNA, then log10 transformed. A robust statistical measure of median absolute deviation (MAD) to standardize siRNA activities from each screen. Common Seed Analysis was used to help prioritize clean hits as opposed to those appearing to arise from seed based off-target effects. Candidate modulators were defined as the genes having a MAD score greater than 1.0 or less than -1.0.

| Sequence | median seed-adjusted z-score |
| --- | --- |
| CACCAGCUAUGAACGAGAATT against THOC2 | -1.22 (active) |
| GCACCAUUCUAACAAUGGATT against NANS | -1.54 (active) |
| UGGACUUCGUGGUUCAGCATT against SULT1A1 | -0.26 |
| CCAUAUAAGUUUACGUUUATT against TM9SF2 | 1.09 (active) |
| AUAUCAACUUGACCCACCATT against B3GNT7 | -1.05 (active) |
| CCGCGAAGAUGUUAGCAUUTT against PRSS12 | 0.119 |
| GCAUCUAAUACUUAUGGAATT against MS4A4A | 0.296 |
| AAAUCAAGAUUCUUACUGATT against TPM3 | 0.111 |
| GCAGCUCAACGGCAAAGAATT against RBM14 | -0.0317 |
| GACUGUUCGUUUCCCAGAUTT against CHRNA7 | -0.485 |
| AGAUAAGGAUGAAUUGAUATT against KLRB1 | -0.44 |
| GGAGAUUCACGAGCUGCGATT against EGFL8 | 0.365 |
| CGCUGGACUUCGUCAAGAATT against KCNC4 | -0.433 |
| CACCGUCUGAGAUAAUAGATT against LST-3TM12 | -0.109 |
| CCAUCAUGAUGCUAGCUAUTT against AP3B2 | -2.45 (active) |
| GGACAUAAUGUAUUAUACUTT against DDHD1 | 0 |
| GGCUUGAAGUAUGGAAAAATT against QRICH1 | -1.04 (active) |
| AAGGAGCAGUGGAUACUGATT against MST1 | -1.47 (active) |
| GACUAUAACUUCCCGAAAATT against SYT11 | 0.29 |
| CCAGCCGUGUUGUAGCUAATT against S100B | 0.862 |
| GGAGCCUAUCAUAACCUUATT against ZNF484 | 0.2 |
| GGAUCCGAGAGUCACCCAATT against LLGL1 | -1.13 (active) |

| Sequence | median seed-adjusted z-score |
| --- | --- |
| CCACUACCCUGAGAACUUUTT against TOP3B | -1.11 (active) |
| CGCAUUCUCCAGUCGCACATT against KRT81 | -0.0955 |
| GGACGGAUCUCAAUCGAAATT against CPO | 0.0875 |
| GGAGAAAGAAUGACGAGAATT against TGFBR2 | 0.8 |
| GAAUUGGAGAGCACCAAUATT against POLR2B | -4.81 (active) |
| GGAGAGUGCUACAAGGUGATT against COL6A2 | 0.0119 |
| CAUACGGACUGUACCUUUATT against PSMC5 | -1.06 (active) |
| GGUUUGGAGCGAGAGUGGATT against ASB10 | 0 |
| CAAGAAAACUGCGAAUAAATT against STX2 | 0.442 |
| CCUUUGAGAUGGAAGCCUATT against ACY3 | 0.568 |
| CUCAUGAACUUGCACAACATT against WNT7A | 0.0931 |
| GGGUUAAUGUUGAGGAAUUTT against NME7 | -0.331 |
| GCAGCUACAGGUCAUCUCATT against DGAT2 | 0.195 |
| GGAUGAGCAGUACCAGGCATT against PYCARD | 0.117 |
| AGAAAGGUUUUACUACAAUTT against POLR2C | -2.95 (active) |
| CCAUCUAUGAGGCGGGAAATT against MFI2 | 0.365 |
| GCACUUUUCGAGGAGGAGATT against SLC12A7 | -0.0309 |
| CACCGGAGGUUUAUCACAATT against AMDHD2 | -0.0707 |
| GAUGCUAUGGAAUACCAUATT against METTL4 | 0.244 |
| CGGGUAUUGUGGGACUGAATT against USP39 | 0.821 |
| GUUUGCAUGUGACAAUGGATT against PPTC7 | 0.49 |
| GCAGAUAAGUGAACGAGAUTT against SAMHD1 | -1.33 (active) |

| Sequence | median seed-adjusted z-score |
| --- | --- |
| GCACGGUAAUUUUGACAGUTT against CD302 | 0.0818 |
| CCGUCAAGGUCGUCAUACATT against NTSR1 | -1.1 (active) |
| CCACGUAACUAUCAUAAGATT against TLL1 | 0.396 |
| CUAUGACUGGAUUAGCGUATT against BEST2 | 0.415 |
| GAAUGAUCGUGAUCCUCGUTT against AHCTF1 | -0.501 |
| GCCUCGCUGUGAUCUGAUUTT against CACNG6 | -0.0499 |
| GGACUUGCUGGAAAGCACATT against NCALD | 0 |
| UGAAGAUGAUUGUCCUUAUTT against VAMP8 | -0.184 |
| GGCCGAAUUUAUAAAGGAATT against CHI3L1 | 0.145 |
| GACAAAAAGUCCAACCCUATT against CYB5R3 | -0.901 |
| CGUCAGUGCUUCGCAUACATT against ZBTB45 | 0 |
| GGACAACAACUGAAAUGUATT against ZIM3 | -0.02 |
| GGCUAUUGAUUGUCCACAUTT against L2HGDH | -0.346 |
| GUCCUUUAACUGAAGCUUUTT against NDUFB9 | -0.982 |
| GGAUUAUGAAGAAUGGAAATT against ORC6L | 0 |
| CACUGUUUAUGUAUAUGGATT against RHOT1 | -0.189 |
| GCCCUGAACAAGUUGCUCATT against TRPV6 | -0.511 |
| CUUGCACUCCUGUCCAUAATT against AP3B1 | 0.31 |
| CCAGGCAAAUAGUGAAGAATT against VAX1 | 0.937 |
| CGAUCAACUCCUUAAAGGATT against FLRT2 | -0.00573 |
| CCUACUAUCAAGAUUCAAATT against HERC3 | -0.0884 |
| CCACCGAUGAGAUUACCUUTT against STS | -0.392 |

| Sequence | median seed-adjusted z-score |
| --- | --- |
| CUGGAUAAGUGUUUCGAAATT against AP3S2 | 0.521 |
| CGCUGUCUCGGGAGAGAAATT against SFRS3 | 2.74 (active) |
| GCAUCUAAAGAGCUACAGATT against ZNF584 | 0.172 |
| GGGCUUUGAUAGGAAUGCATT against UBE2K | 0.497 |
| GCAGGAUGAUCUCAAGUAUTT against MOBKL2B | -0.613 |
| GUCUCAAUCUAAUAAGGAATT against TTLL1 | 0.322 |
| GGACGUACAGUGGUGGUAATT against ABCA3 | -0.363 |
| GCCUAUAGAGGAUCAGUUATT against PCMTD1 | 0.0312 |
| UCACCACCGUGUCUAAGAATT against MPO | -0.223 |
| CAACUUGGACAAGACCUUATT against GYS1 | 0.874 |
| GGAAACCAGUGGAUAUUAATT against F11 | -0.0319 |
| CCGUGAACCCAGAACAGUATT against PIP4K2A | 0.469 |
| GGAUGAAGGUAGUUACGUUTT against RAVER2 | -0.258 |
| CUCAUUGAGUUGGACAAAUTT against RHOU | -1.44 (active) |
| CACUGGAGACUUUCGCUUUTT against ZNF813 | 0.127 |
| CCAUGAUCCUGAUAGGCAATT against PLAT | 0.246 |
| CUGUCCAUCUGGGUCGUGATT against SLC30A2 | -0.402 |
| CCGUUUUGGUGAGUCAACATT against RANBP2 | 1.53 (active) |
| GGCUGAAAUUGUAACCCUATT against TPD52L3 | 0.552 |
| CUGUCGCUGUCUGACCAGATT against ESRRA | -0.833 |
| GAACCAGAUGAGACAUUCATT against SPSB1 | -0.378 |
| CCUUCUCAACAUAGGAUAATT against ZNF257 | 0.306 |

| Sequence | median seed-adjusted z-score |
| --- | --- |
| GCCCUAGAAAGGUCACUGATT against AKR1CL1 | 0.488 |
| GGAAUGUCACGGCUAAUCATT against PITPNM3 | -0.0378 |
| CAACGACCGGAGGUAUAAATT against BPGM | 0.408 |
| GAGAAUAUCUGGAACCAGUTT against BDKRB1 | 0.448 |
| GAGCUGCAACUGACAUCUUTT against PLTP | 1.09 (active) |
| CCAGUGCUGUCAGUACGAUTT against LY6G5B | -1.29 (active) |
| CUCUAACUAUGAUCUCGUUTT against CDS1 | 0.0208 |
| GCACCUAUCUUGACCUGCUTT against CTSC | 0 |
| CAGGAUAUCGAAUCCCUAATT against PPFIA2 | 0.176 |
| CCACUGUACUGAGUGACCATT against HECTD3 | 0 |
| CGACCAUUGGAGAUGUUAATT against SCML2 | -0.538 |
| AACAGUAUCUUUCAGAAUATT against TMPRSS5 | 1.25 (active) |
| GAAUCGUUGUCAGAGCCUUTT against LMNB1 | 0.0619 |
| GGACAAGAAUUUUGCCUUUTT against U2AF2 | 2.14 (active) |
| GCUUCUCUUUGAAUACCCATT against KCNA2 | -1.03 (active) |
| GGACUACUAUGCCACUGCUTT against SSTR4 | -0.00217 |
| GAUCCGAGAUCAACACCUUTT against PIK3R3 | -1.88 (active) |
| UCAUCUACCUGAUGCGUAUTT against TAF6 | -1.36 (active) |
| CGGCACAUCCUGCUUUGUUTT against ZNF213 | 1.37 (active) |
| CGGAAGGUAGUAAACCUUUTT against AMY1A | 0.272 |
| GGAGGAAUCUUGGUCCUUATT against SLC11A2 | -0.157 |

From PubChem BioAssay AID1347426 (Functional Genomics Laboratory (NCATS/FGL), 2020)
